In PubChem BioAssay (NCI):
Compounds without any hit were thinned out: in the full panel of roughly 83,000, 20% have a hit.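 Interpretation: 100, growth as untreated; towards 0, rising growth inhibition; 0, no net growth; 0 to -100, cell death. Compounds scoring below 10 were considered active.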 A number with no mark means an inactive call. The source made the active and inactive calls.

Experiments:
Experiment in all cases: NCI-60 one-dose screen, 48 h (100 = growth as untreated, 0 = no growth, -100 = all killed)
NCI-H23 lung = conditions: 10 µM unless noted
NCI-H226 lung = conditions: 10 µM unless noted
NCI-H322M lung = conditions: 10 µM unless noted
HOP-62 NSCLC = conditions: 10 µM unless noted
NCI-H460 lung = conditions: 10 µM unless noted
HOP-92 NSCLC = conditions: 10 µM
NCI-H522 lung = conditions: 10 µM unless noted
A549/ATCC NSCLC = conditions: 10 µM unless noted
786-0 renal = conditions: 10 µM unless noted
COLO 205 colon = conditions: 10 µM unless noted
DU-145 prostate = conditions: 10 µM unless noted
K-562 leukemia = conditions: 10 µM unless noted
MALME-3M melanoma = conditions: 10 µM unless noted
MDA-MB-231 breast = conditions: 10 µM unless noted
RXF 393 renal = conditions: 10 µM unless noted
SF-268 CNS = conditions: 10 µM unless noted
SF-295 CNS = conditions: 10 µM unless noted
SF-539 CNS = conditions: 10 µM unless noted
UACC-257 melanoma = conditions: 10 µM unless noted

Row | Compound | growth (NCI-H23 lung) | growth (NCI-H226 lung) | growth (NCI-H322M lung) | growth (HOP-62 NSCLC) | growth (NCI-H460 lung) | growth (HOP-92 NSCLC) | growth (NCI-H522 lung) | growth (A549/ATCC NSCLC) | growth (786-0 renal) | growth (COLO 205 colon) | growth (DU-145 prostate) | growth (K-562 leukemia) | growth (MALME-3M melanoma) | growth (MDA-MB-231 breast) | growth (RXF 393 renal) | growth (SF-268 CNS) | growth (SF-295 CNS) | growth (SF-539 CNS) | growth (UACC-257 melanoma)
1 | Cc1ccc(-n2c(/C=C3\C(=O)Nc4ccccc43)ccc2CO)cc1 | 80.6% | 88.2% | 103% | 72.8% | 80.3% | 84.5% | 73.6% | 71.3% | 101% | 91.5% | 92.2% | 19.2% | 44% | 64% | 66.1% | 89.5% | 69.8% | 68.7% | 85.8%
2 | O=C1[C@H]2Cc3c([nH]c4ccccc34)[C@@H](c3ccc(Cl)cc3)N2C(=O)CN1C1CCN(Cc2ccccc2)CC1 | 73.8% | 49% | 57.1% | 74.8% | 29.8% | 42.5% | 81.1% | 43.8% | 64.3% | 50.6% | 55.2% | 9.91% (active) | 72.9% | 55.2% | 41% | 50% | 64.9% | 63.7% | 68%
3 | O=S(=O)(NCCCNc1nccc(-c2[nH]c(-c3ccccc3)nc2-c2ccc(Cl)c(O)c2)n1)c1cccc(F)c1 | 65.5% | 62.8% | 87.9% | 75.2% | 55.2% | 85.5% | 54.2% | 65.2% | 100% | 87.9% | 66.1% | 35.3% | 2.24% (active) | 60.2% | 34.1% | 74.3% | 47.4% | 94.1% | 25.6%
4 | Fc1ccc(-c2cc3nc(C(Cl)Cl)nc(-c4ccco4)n3n2)cc1 | 37.3% | 93.2% | -22.3% (active) | -18.8% (active) | -17.3% (active) | -15.1% (active) | 89.9% | -20.1% (active) | 33.2% | -45.4% (active) | -48.2% (active) | 33.4% | 93.3% | -26.2% (active) | -65.6% (active) | 3.07% (active) | -9.65% (active) | -43.4% (active) | 30.8%
5 | N#Cc1c(NC(=O)c2cccc(C(F)(F)F)c2F)sc2c1CCC(=O)C2 | 11% | -23.9% (active) | 35.1% | 19.4% | 9.08% (active) | -66.1% (active) | 3.71% (active) | 12.3% | 14.8% | -8.77% (active) | 24.6% | 1.31% (active) | -21.6% (active) | -48% (active) | -67.1% (active) | 11.2% | -19.4% (active) | -41.8% (active) | -36.3% (active)
6 | Cc1cc(C)n(C(=O)c2sc(=S)n(-c3ccccc3)c2N=Nc2c(N)n[nH]c2N)n1 | 104% | 102% | 101% | 103% | 108% | 114% | 93.2% | 102% | 111% | 109% | 110% | 105% | 73.9% | 89.2% | 116% | 104% | 104% | 99.1% | 106%
7 | Cc1ccc(-c2cc3nc(C(Cl)Cl)nc(-c4cccs4)n3n2)cc1 | 83.9% | 87.3% | 38.6% | 54.1% | 3.91% (active) | 80% | 97.9% | 67.9% | 100% | 43.7% | 3.22% (active) | 93.2% | 71.7% | 41.6% | 40.5% | 82.2% | 32.8% | 68.5% | 106%
8 | O=C(CCC(=O)N1CCOCC1)OCCCCCCSc1ccc([N+](=O)[O-])c2nonc12 | -60.7% (active) | -20.7% (active) | 45.6% | 38.1% | -13.6% (active) | -14.3% (active) | -61.2% (active) | 29.8% | -20.7% (active) | -56.7% (active) | -91.9% (active) | 6.53% (active) | -81.2% (active) | -39.8% (active) | -62% (active) | -9.47% (active) | -12.5% (active) | -88.4% (active) | -25.7% (active)
9 | Cc1ccc(NC(=O)c2ccc(CN3CCOCC3)c(C(F)(F)F)c2)cc1Oc1ccc(-c2[nH]nc3ncnc(N)c23)cc1 | 84.6% | 66% | 72% | 86.9% | 66.3% | 50.8% | 62.5% | 65.1% | 69.2% | 18.8% | 76.9% | 20% | 27.4% | 54.3% | 40.5% | 81.6% | 63.2% | 49.3% | 48.7%
10 | NS(=O)(=O)c1ccc(-n2cc(CN3CCNCC3)nn2)cc1 | 106% | 101% | 113% | 102% | 108% | 113% | 98.4% | 110% | 99.4% | 116% | 111% | 95.9% | 112% | 105% | 111% | 102% | 106% | 98.7% | 111%
11 | Nc1cc(F)ccc1NC(=O)c1ccc(NC(=O)C/C=C/c2cccnc2)cc1 | 62.5% | 70.8% | 67% | 48.7% | 56.8% | 25.2% | 15.2% | 55.9% | 72.6% | 21.2% | 23.7% | 26% | 47.6% | 57.2% | 87.1% | 53.7% | 41.6% | 11.9% | 55.8%
12 | NS(=O)(=O)c1ccc(Nc2nc(N/N=C/CCc3ccccc3)nc(Nc3ccccc3)n2)cc1 | 104% | 104% | 108% | 108% | 104% | 97.4% | 87.1% | 106% | 93.6% | 105% | 109% | 96.7% | 113% | 97.5% | 96% | 107% | 106% | 98.3% | 112%
13 | O=C(Nc1ccc(F)c(F)c1)c1cc(-c2ccc(F)cc2F)ccc1O | -9.76% (active) | 3.67% (active) | 3.88% (active) | 19% | 2.98% (active) | -19% (active) | -1.71% (active) | 8.98% (active) | 9.53% (active) | 82.1% | 18.5% | 12.2% | -13.9% (active) | 4.13% (active) | -28.1% (active) | 16.3% | -23.4% (active) | 12.5% | -9.01% (active)
14 | C#CCNC1CCC(c2csc(C#C)n2)=C1C (centres undefined) | -39.4% (active) | 75.4% | 90.8% | 28.2% | 98.9% | -50.6% (active) | 49.7% | 96.2% | 17.1% | 105% | 67.6% | 63% | -78.3% (active) | 8.61% (active) | 117% | 78.1% | -28.2% (active) | -92.4% (active) | 80.1%
15 | C#Cc1nc(C(=O)NCCC(=O)Nc2ccc(NC(=O)c3ccc(/C=C/C(=O)c4nccn4C)cc3)cc2)cs1 | 33.1% | 74.9% | 62.2% | 24.1% | 33.9% | 120% | 14.9% | 55.8% | -59.8% (active) | 56.1% | 21.1% | 8.97% (active) | 6.41% (active) | 5.11% (active) | 45.8% | 33.4% | 55.6% | -89.4% (active) | 78.5%
16 | C=C1CC[C@@H]2[C@]3(C)COC(c4ccccc4)O[C@@H]3CC[C@@]2(C)[C@@H]1C/C=C1/C(=O)OC[C@H]1O (some centres undefined) | 96.8% | 96.1% | 97.1% | 110% | 99.8% | 105% | 63.5% | 92.6% | 111% | 108% | 92.1% | 43.7% | 110% | 99.3% | 127% | 97.5% | 102% | 92.1% | 85%
